Measured values as given in PubChem BioAssay (EPA / NIEHS).
Inconclusive results are not listed. Calls of active or inactive are those of the source. Rule for the calls, unless noted: active = hit-call score of the fitted dose curve at least 0.9, where 1 is the maximum; inconclusive = response in the unintended direction; inactive = score below 0.9.

Key:
[1] = TOX21_p53_BLA_p2_viability: Viability Assessment in the Tox21 HCT-116 p53 Agonism Beta-lactamase Assay, Phase 2 (AID 2283591);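 note: actives lower the ATP signal meaning cytotoxicity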
Procedure, shortened: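 HCT116 p53-bla cells, 4000/well, dosed after 5 h plating (217-fold dilution of DMSO stocks) and incubated 16 h at 37C. Viability taken as cellular ATP by CellTiter-Glo luminescence after 30 min RT; signal loss marks cytotoxicity.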

[2] = TOX21_p53_BLA_p3_viability: Viability Assessment in the Tox21 HCT-116 p53 Agonism Beta-lactamase Assay, Phase 3 (AID 2283593);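 note: cells exposed to compound for 16 h before reading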
Procedure, shortened: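 HCT116 cells, 4000/well, dosed 5 h after plating by pin transfer (217-fold dilution from DMSO stock) and incubated 16 h at 37C, 5% CO2. Viability read as ATP luminescence with CellTiter-Glo after 30 min at room temperature.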

[3] = target: Cellular tumor antigen p53 (Homo sapiens) (UniProt P04637); experiment: TOX21_p53_BLA_p3_ratio: Tox21 HCT-116 p53 Agonism Beta-lactamase Assay, Ratio, Phase 3 (AID 2283596)
Sequence of Cellular tumor antigen p53 (Homo sapiens) (P04637 whole entry, looked up): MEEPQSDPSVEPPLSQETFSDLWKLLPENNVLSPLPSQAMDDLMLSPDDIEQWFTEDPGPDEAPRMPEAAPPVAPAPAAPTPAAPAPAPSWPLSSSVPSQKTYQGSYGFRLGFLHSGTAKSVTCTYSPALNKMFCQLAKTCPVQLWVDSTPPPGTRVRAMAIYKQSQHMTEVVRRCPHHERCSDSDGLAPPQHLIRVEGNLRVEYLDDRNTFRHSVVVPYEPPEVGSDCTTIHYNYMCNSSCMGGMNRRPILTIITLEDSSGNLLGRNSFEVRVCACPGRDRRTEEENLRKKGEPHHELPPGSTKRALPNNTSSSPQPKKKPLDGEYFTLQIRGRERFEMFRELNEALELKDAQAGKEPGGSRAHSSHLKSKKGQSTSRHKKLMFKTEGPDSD
Procedure, shortened: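 Cells were seeded at 4000/well, rested 5 h at 37C, then dosed with DMSO compound solutions (217-fold dilution) for 16 h. CCF4-AM substrate was loaded for 2 h at room temperature, and the 460/530 nm emission ratio was fitted for gain of signal versus DMSO.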

[4] = TOX21_p53_BLA_p4_viability: Viability Assessment in the Tox21 HCT-116 p53 Agonism Beta-lactamase Assay, Phase 4 (AID 2283597);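 note: hits lower the luminescence signal meaning cytotoxicity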
Procedure, shortened: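 4000 HCT116 cells per well; 5 h attachment; compounds from DMSO, 217-fold dilution; 16 h at 37C. Then CCF4-AM, 2 h RT, followed by CellTiter-Glo, 30 min RT, luminescence. Decrease = cytotoxicity.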

[5] = target: Cellular tumor antigen p53 (Homo sapiens) (UniProt P04637); experiment: TOX21_p53_BLA_p5_ratio: Tox21 HCT-116 p53 Agonism Beta-lactamase Assay, Ratio, Phase 5 (AID 2283599)
Procedure, shortened: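 HCT-116 p53-bla cells (4000/well) plated 5 h, dosed with compound (217-fold DMSO dilution) for 16 h at 37 C; CCF4-AM substrate 2 h at room temperature. Activity is the 460/530 nm emission ratio (405 nm excitation), fitted in gain-of-signal direction versus DMSO.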

[6] = target: Cellular tumor antigen p53 (Homo sapiens) (UniProt P04637); experiment: TOX21_p53_BLA_p4_ratio: Tox21 HCT-116 p53 Agonism Beta-lactamase Assay, Ratio, Phase 4 (AID 2283601)
Procedure, shortened: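 HCT-116 p53 beta-lactamase reporter cells (4000/well) preincubated 5 h, then compound (217-fold dilution of DMSO stock) for 16 h at 37C. CCF4-AM substrate added 2 h at room temperature; 460/530 nm emission ratio fitted upward versus DMSO.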

[7] = TOX21_p53_BLA_p5_viability: Viability Assessment in the Tox21 HCT-116 p53 Agonism Beta-lactamase Assay, Phase 5 (AID 2283600)
Procedure, shortened: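 Decreased CellTiter-Glo luminescence denotes lost viability. Exposure: 16 h at 37C, 5% CO2, with compounds from DMSO stocks diluted 217-fold in wells of 4000 cells.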

[8] = CCTE_Harrill_HTTr_Viability_MCF7: CCTE's 6-hour Cell Viability Assessment for the High-Throughput Transcriptomics (HTTr) Platform, in MCF-7 cells cultured in DMEM + 10% fetal bovine serum, Harrill Lab (AID 2284010; active = hit-call score of the fitted dose curve at least 0.9, where 1 is the maximum; inactive = score below 0.9)
Procedure, shortened: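 Eight-point concentration series, six-hour exposure. Propidium iodide exclusion imaged to assess membrane integrity as a cytotoxicity readout; bidirectional fitting was done with DMSO as negative control and activity baseline.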

[9] = CCTE_Harrill_HTTr_Apoptosis_MCF7: CCTE's 6-hour Apoptosis Assessment for the High-Throughput Transcriptomics (HTTr) Platform, in MCF-7 cells cultured in DMEM + 10% fetal bovine serum, Harrill Lab (AID 2284011; active = hit-call score of the fitted dose curve at least 0.9, where 1 is the maximum; inactive = score below 0.9)
Procedure, shortened: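 MCF-7 cells in DMEM + 10% FBS exposed 6 h to chemicals over an eight-point dilution series. Caspase-3/7 activation imaged by high-content CellEvent Green staining; fitted bidirectionally versus DMSO.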

[10] = CCTE_Harrill_HTTr_CellCount_MCF7: CCTE's Cell Proliferation Assessment for the High-Throughput Transcriptomics (HTTr) Platform, Harrill Lab (AID 2284012);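 note: count of Hoechst-stained nuclei per well by high-content imaging in MCF-7 cells; cells exposed to compound for six hours; intended direction is loss of nuclei count meaning fewer cells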
Procedure, shortened: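 For this full-screen endpoint, MCF-7 cultures received eight compound dilutions for six hours. Well nuclei counts from Hoechst imaging were analyzed relative to DMSO.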

Measured: outcome

CO[C@@H]1[C@@H](O[C@@H]2O[C@H](C)[C@@H](O[C@H]3C[C@@](C)(O)[C@@H](O)[C@H](C)O3)[C@H](N(C)C)[C@H]2O)[C@@H](CC=O)C[C@@H](C)[C@@H](O[C@@H]2CC[C@H](N(C)C)[C@@H](C)O2)/C=C/C=C/C[C@@H](C)OC(=O)C[C@H]1OC(C)=O
inactive: [1] | [2] | [3] | [4] | [5] | [6]

CCN(CC)C(=O)N1CCN(C)CC1
inactive: [1] | [2] | [3] | [4] | [6]

CC(C)(C)NCC(O)COc1ccc(NC(=O)NC2CCCCC2)cc1 (stereo unspecified)
inactive: [1] | [2] | [3] | [4] | [7]

CC(CCl)OC(C)CCl (stereo unspecified)
inactive: [1] | [2] | [3] | [4] | [5] | [6]

Cc1nc(C)c(C)nc1C
not listed: [6]
inactive: all other assays above
